About 8,800 targets were measured; listed, in parts, are those with a hit and a random draw of the rest. About 0.5% of all pairs of compound and target were hits. Values without a mark were called inactive.
Legend:
Experiment in all cases: log2 fold change, soluble protein after heating vs DMSO (PISA); higher = thermal stabilisation; K562 lysate, 10 uM; active = over 0.2 and 3.5 SD of the protein, either way, in both replicates (recomputed)
vemurafenib = compound: CCCS(=O)(=O)Nc1ccc(F)c(C(=O)c2c[nH]c3ncc(-c4ccc(Cl)cc4)cc23)c1F [vemurafenib]
Outline: (§1)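 The values are log-two fold changes in thermal stability compared with solvent controls and come from duplicates. They were obtained by TMTpro 16plex LC-MS/MS, with channel sums equalised, on the supernatant after 21,000xg for 90 min. That supernatant came from crude K562 extract at 1 mg/mL protein treated with 10 μM compound for 30 min, heated for 3 min across 48°C-58°C, pooled and brought to 0.5% NP-40 at 4°C.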

[1] = compound: CCCS(=O)(=O)Nc1ccc(F)c(C(=O)c2c[nH]c3ncc(Cl)cc23)c1F
Outline: as §1

barasertib = compound: CCN(CCCOc1ccc2c(Nc3cc(CC(=O)Nc4cccc(F)c4)[nH]n3)ncnc2c1)CCOP(=O)(O)O [barasertib]
Outline: as §1

[2] = compound: CC[C@@H]1C(=O)N(C)c2cnc(Nc3ccc(C(=O)NC4CCN(C)CC4)cc3OC)nc2N1C1CCCC1
Outline: as §1

volasertib = compound: CC[C@@H]1C(=O)N(C)c2cnc(Nc3ccc(C(=O)N[C@H]4CC[C@H](N5CCN(CC6CC6)CC5)CC4)cc3OC)nc2N1C(C)C [volasertib]
Outline: as §1

[3] = compound: CCn1c(C(=O)N(C2CC2)C2CC2)cc2c3c(ncn3C)c(Nc3cc(C)n(C)n3)nc21
Outline: as §1

[4] = compound: CCn1cc(-c2ccnc3[nH]c(-c4cccc(CN(C)C)c4)cc23)c(-c2ccc(NC(=O)N(C)C)cc2)n1
Outline: as §1

[5] = compound: CN1CCC(CNc2ccc3ncc(-c4cccc(OC(F)(F)F)c4)n3n2)CC1
Outline: as §1

saracatinib = compound: CN1CCN(CCOc2cc(OC3CCOCC3)c3c(Nc4c(Cl)ccc5c4OCO5)ncnc3c2)CC1 [saracatinib]
Outline: as §1

sotrastaurin = compound: CN1CCN(c2nc(C3=C(c4c[nH]c5ccccc45)C(=O)NC3=O)c3ccccc3n2)CC1 [sotrastaurin]
Outline: as §1

alvocidib = compound: CN1CC[C@H](c2c(O)cc(O)c3c(=O)cc(-c4ccccc4Cl)oc23)[C@H](O)C1 [alvocidib]
Outline: as §1

Tubastatin A = compound: CN1CCc2c(c3ccccc3n2Cc2ccc(C(=O)NO)cc2)C1 [Tubastatin A]
Outline: as §1

[6] = compound: CNC(=O)C1=CC=CC=C1NC2=NC(=NC=C2Cl)NC3=C(C=C(C=C3)N4CCOCC4)OC
Outline: as §1

defactinib = compound: CNC(=O)c1ccc(Nc2ncc(C(F)(F)F)c(NCc3nccnc3N(C)S(C)(=O)=O)n2)cc1 [defactinib]
Outline: as §1

[7] = compound: CNc1nc(-c2ccc3c(N)n[nH]c3c2)cc(N2C[C@@H](C(=O)NC3CCCCC3)CC[C@H]2C)n1
Outline: as §1

encorafenib = compound: COC(=O)N[C@@H](C)CNc1nccc(-c2cn(C(C)C)nc2-c2cc(Cl)cc(NS(C)(=O)=O)c2F)n1 [encorafenib]
Outline: as §1

[8] = compound: COC(=O)[C@H](CCSC)NC(=O)C1=C(C=C(C=C1)NC[C@H](CS)N)C2=CC=CC=C2
Outline: as §1

alisertib = compound: COc1cc(Nc2ncc3c(n2)-c2ccc(Cl)cc2C(c2c(F)cccc2OC)=NC3)ccc1C(=O)O [alisertib]
Outline: as §1

[9] = compound: COc1cc2nc(-c3cc(F)ccc3O)nc(N[C@@H]3CNC[C@H]3C(C)(C)O)c2cc1OC
Outline: as §1

gefitinib = compound: COc1cc2ncnc(Nc3ccc(F)c(Cl)c3)c2cc1OCCCN1CCOCC1 [gefitinib]
Outline: as §1

Sequence of UniProt Q9UKL0 (Q9UKL0 whole entry, looked up): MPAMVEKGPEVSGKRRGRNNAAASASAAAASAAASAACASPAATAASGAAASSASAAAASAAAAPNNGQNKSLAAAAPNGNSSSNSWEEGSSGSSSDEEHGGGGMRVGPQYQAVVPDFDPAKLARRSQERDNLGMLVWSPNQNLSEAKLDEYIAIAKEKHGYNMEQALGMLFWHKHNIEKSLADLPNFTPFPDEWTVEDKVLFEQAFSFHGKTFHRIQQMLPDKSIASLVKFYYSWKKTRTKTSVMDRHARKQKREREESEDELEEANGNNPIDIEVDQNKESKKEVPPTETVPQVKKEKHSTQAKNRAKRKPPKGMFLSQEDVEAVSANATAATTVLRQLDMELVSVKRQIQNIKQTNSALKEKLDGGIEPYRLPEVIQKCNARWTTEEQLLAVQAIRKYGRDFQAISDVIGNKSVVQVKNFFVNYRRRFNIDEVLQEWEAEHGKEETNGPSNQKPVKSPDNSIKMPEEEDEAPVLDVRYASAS
Sequence of UniProt Q8WWV3 (Q8WWV3 whole entry, looked up): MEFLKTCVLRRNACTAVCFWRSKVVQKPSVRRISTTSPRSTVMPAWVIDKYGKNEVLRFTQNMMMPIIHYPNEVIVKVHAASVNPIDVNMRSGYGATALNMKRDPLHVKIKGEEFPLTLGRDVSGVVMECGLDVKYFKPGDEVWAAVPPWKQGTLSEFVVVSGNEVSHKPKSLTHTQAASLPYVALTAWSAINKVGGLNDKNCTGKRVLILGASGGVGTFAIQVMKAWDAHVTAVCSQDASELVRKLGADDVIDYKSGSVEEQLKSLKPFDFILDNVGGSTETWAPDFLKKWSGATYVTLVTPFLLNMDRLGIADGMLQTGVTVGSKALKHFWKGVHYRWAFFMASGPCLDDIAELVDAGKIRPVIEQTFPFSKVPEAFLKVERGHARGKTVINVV
Sequence of UniProt Q9Y3Z3 (Q9Y3Z3 whole entry, looked up): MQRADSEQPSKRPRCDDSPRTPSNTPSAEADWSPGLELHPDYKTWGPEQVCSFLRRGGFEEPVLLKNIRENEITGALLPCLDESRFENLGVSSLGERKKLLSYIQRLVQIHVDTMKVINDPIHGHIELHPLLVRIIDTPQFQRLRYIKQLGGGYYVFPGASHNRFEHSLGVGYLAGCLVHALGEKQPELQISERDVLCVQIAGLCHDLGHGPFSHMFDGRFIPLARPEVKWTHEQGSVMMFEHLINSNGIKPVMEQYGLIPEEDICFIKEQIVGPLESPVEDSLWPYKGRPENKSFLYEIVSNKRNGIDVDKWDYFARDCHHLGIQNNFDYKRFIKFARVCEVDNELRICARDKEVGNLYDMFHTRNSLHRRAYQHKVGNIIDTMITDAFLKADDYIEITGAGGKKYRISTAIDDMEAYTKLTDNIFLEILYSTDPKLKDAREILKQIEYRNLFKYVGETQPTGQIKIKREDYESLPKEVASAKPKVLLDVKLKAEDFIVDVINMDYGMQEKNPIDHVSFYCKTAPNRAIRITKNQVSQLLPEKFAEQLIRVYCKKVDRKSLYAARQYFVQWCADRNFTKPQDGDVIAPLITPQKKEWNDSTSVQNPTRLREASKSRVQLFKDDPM
Sequence of UniProt P53805 (P53805 whole entry, looked up): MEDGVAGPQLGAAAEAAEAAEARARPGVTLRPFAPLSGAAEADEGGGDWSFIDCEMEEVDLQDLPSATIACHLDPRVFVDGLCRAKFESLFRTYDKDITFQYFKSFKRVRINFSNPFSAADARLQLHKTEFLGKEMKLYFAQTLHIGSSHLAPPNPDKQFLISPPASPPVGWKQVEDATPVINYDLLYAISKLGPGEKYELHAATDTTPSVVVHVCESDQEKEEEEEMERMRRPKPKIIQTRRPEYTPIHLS
Sequence of UniProt P58004 (P58004 whole entry, looked up): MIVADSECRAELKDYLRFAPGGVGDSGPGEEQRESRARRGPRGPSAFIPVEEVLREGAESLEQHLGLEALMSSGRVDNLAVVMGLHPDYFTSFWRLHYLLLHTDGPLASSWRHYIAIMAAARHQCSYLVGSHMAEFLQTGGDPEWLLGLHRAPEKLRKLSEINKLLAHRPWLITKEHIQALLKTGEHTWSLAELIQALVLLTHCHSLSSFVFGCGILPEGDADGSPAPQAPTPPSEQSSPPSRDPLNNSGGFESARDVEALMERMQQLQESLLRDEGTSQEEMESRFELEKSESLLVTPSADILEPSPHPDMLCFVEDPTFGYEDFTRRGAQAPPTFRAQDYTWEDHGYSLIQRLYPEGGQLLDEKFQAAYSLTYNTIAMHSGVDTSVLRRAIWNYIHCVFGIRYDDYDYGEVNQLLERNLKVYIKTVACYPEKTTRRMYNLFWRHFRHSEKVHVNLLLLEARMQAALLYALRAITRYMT
Sequence of UniProt P23443 (P23443 whole entry, looked up): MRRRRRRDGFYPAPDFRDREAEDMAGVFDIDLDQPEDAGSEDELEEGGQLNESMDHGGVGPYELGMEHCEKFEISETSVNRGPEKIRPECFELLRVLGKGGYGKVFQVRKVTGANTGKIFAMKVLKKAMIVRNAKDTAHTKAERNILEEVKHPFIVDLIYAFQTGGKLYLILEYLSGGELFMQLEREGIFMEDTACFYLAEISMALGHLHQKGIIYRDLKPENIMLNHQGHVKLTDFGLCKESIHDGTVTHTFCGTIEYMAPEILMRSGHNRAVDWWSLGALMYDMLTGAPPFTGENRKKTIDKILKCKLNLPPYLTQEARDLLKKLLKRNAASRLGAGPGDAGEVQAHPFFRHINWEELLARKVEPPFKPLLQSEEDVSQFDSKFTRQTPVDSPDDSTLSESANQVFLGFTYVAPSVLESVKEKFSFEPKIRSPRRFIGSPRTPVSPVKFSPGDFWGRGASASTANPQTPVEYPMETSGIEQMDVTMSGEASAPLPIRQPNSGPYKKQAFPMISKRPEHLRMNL
Sequence of UniProt Q5TBB1 (Q5TBB1 whole entry, looked up): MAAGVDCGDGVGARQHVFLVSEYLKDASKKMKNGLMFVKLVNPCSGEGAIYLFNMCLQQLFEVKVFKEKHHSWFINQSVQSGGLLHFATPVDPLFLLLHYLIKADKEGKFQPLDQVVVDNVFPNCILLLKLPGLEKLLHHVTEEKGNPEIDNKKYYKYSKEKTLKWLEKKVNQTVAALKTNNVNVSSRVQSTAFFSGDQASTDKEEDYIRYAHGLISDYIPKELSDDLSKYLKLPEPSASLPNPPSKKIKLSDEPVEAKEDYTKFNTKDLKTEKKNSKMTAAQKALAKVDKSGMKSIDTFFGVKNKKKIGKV
Sequence of UniProt Q99442 (Q99442 whole entry, looked up): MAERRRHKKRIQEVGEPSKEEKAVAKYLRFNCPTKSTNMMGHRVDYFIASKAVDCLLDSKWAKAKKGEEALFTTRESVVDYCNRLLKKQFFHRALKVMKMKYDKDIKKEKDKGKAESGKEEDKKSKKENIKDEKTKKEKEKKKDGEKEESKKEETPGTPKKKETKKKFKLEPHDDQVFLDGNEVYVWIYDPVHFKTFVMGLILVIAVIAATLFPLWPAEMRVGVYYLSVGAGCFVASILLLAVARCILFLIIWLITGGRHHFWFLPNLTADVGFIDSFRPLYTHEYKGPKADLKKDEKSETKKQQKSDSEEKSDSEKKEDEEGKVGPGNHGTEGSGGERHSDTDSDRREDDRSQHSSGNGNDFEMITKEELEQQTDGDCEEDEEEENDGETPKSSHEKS
Sequence of UniProt P40938 (P40938 whole entry, looked up): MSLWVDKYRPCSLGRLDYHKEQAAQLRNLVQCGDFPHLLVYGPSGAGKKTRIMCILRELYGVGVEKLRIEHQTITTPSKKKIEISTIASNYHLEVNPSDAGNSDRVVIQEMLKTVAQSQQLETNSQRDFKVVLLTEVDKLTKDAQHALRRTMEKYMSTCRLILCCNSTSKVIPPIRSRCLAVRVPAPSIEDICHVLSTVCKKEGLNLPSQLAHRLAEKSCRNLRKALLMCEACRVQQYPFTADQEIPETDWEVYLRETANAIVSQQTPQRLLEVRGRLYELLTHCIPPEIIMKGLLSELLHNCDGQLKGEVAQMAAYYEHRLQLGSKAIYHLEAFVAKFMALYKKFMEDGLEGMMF
Sequence of UniProt Q53S08 (Q53S08 whole entry, looked up): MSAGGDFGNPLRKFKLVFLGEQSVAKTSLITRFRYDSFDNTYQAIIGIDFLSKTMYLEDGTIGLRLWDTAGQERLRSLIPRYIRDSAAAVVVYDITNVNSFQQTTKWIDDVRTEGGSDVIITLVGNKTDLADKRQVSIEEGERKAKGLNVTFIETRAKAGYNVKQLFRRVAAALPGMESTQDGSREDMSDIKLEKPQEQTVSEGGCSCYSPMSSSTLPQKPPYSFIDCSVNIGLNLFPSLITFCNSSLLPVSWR
Sequence of UniProt Q9H974 (Q9H974 whole entry, looked up): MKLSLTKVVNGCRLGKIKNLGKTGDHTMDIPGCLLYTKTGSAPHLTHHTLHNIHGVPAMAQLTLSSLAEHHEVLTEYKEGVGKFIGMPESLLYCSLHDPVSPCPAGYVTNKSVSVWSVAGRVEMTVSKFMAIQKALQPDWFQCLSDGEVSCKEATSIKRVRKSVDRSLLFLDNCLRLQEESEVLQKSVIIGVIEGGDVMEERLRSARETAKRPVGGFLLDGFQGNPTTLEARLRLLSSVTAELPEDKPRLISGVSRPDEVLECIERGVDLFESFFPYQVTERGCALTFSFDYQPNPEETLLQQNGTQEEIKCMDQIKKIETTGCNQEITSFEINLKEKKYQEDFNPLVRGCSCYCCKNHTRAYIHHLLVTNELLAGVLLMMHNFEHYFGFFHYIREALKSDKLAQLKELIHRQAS

| Target | log2 fold change (vemurafenib) | log2 fold change [1] | log2 fold change (barasertib) | log2 fold change [2] | log2 fold change (volasertib) | log2 fold change [3] | log2 fold change [4] | log2 fold change [5] | log2 fold change (saracatinib) | log2 fold change (sotrastaurin) | log2 fold change (alvocidib) | log2 fold change (Tubastatin A) | log2 fold change [6] | log2 fold change (defactinib) | log2 fold change [7] | log2 fold change (encorafenib) | log2 fold change [8] | log2 fold change (alisertib) | log2 fold change [9] | log2 fold change (gefitinib) |
| --- | --- | --- | --- | --- | --- | --- | --- | --- | --- | --- | --- | --- | --- | --- | --- | --- | --- | --- | --- | --- |
| RPLP0P6 (UniProt Q8NHW5) | -0.002 | 0.012 | -0.121 | 0.009 | -0.009 | -0.02 | -0.011 | 0.017 | -0.011 | -0.02 | -0.018 | 0.015 | -0.001 | -0.014 | 0.023 | 0.001 | 0.018 | 0.004 | 0.023 | -0.019 |
| RAB6D (UniProt Q53S08) | 0.005 | -0.033 | 0.15 | 0.289 (active) | 0.033 | -0.049 | -0.065 | 0.018 | -0.053 | -0.025 | -0.029 | 0.078 | 0.024 | 0.077 | 0.087 | 0.023 | -0.034 | -0.149 | 0.062 | 0.027 |
| SESN2 (UniProt P58004) | -0.008 | 0.025 | 0.049 | -0.103 | -0.066 | 0.019 | 0.02 | -0.105 | -0.043 | 0.047 | 0.028 | -0.093 | -0.028 | 0.039 | 0.033 | 0.038 | -0.001 | -0.026 | -0.045 | -0.034 |
| RFC3 (UniProt P40938) | 0.021 | 0.025 | 0.046 | -0.033 | -0.065 | 0.013 | 0.133 | 0.001 | 0.001 | 0.039 | -0.008 | -0.142 | 0.024 | 0.036 | -0.014 | 0.002 | -0.005 | 0.007 | 0.029 | -0.075 |
| RPS6KB1 (UniProt P23443) | -0.052 | -0.001 | 0.068 | -0.109 | -0.041 | 0.078 | -0.155 | 0.185 | -0.022 | 0.074 | -0.021 | -0.184 | 0.115 | 0.094 | -0.013 | -0.039 | 0.218 | -0.02 | 0.166 | 0.062 |
| RPL28 (UniProt P46779) | 0 | -0.016 | -0.049 | -0.001 | 0.006 | -0.017 | 0.278 (active) | -0.066 | -0.011 | -0.038 | 0.03 | 0.006 | -0.009 | -0.018 | 0.036 | 0.012 | -0.014 | 0.011 | -0.005 | -0.058 |
| RCOR1 (UniProt Q9UKL0) | 0.028 | -0.03 | 0.108 | -0.008 | 0.003 | -0.001 | -0.071 | 0.017 | 0.001 | 0.004 | -0.031 | -0.021 | -0.017 | -0.039 | 0.014 | 0.01 | 0.115 | 0.023 | 0.027 | -0.011 |
| RIOK2 (UniProt Q9BVS4) | -0.074 | 0.006 | -0.053 | 0.016 | -0.026 | -0.03 | -0.115 | 0.066 | -0.023 | 0.04 | -0.021 | -0.098 | 0.438 (active) | 0.105 | 0.127 | -0.025 | 0.029 | -0.005 | -0.051 | -0.011 |
| QTRT2 isoform 4 (UniProt Q9H974) | 0.003 | 0.012 | 0.004 | -0.022 | 0.036 | -0.035 | -0.318 (active) | 0.227 (active) | 0.016 | 0.013 | -0.105 | 0.003 | 0.018 | -0.014 | 0 | -0.018 | -0.044 | 0.016 | 0.008 | 0.031 |
| SAMHD1 (UniProt Q9Y3Z3) | 0.034 | 0.045 | 0.007 | -0.032 | -0.037 | 0.068 | -0.096 | 0.079 | -0.052 | 0.032 | -0.019 | -0.072 | 0.041 | -0.021 | -0.015 | 0 | 0.099 | -0.013 | 0.02 | 0.044 |
| RTN4IP1 (UniProt Q8WWV3) | -0.02 | 0.047 | -0.049 | -0.018 | -0.014 | -0.007 | 0.058 | -0.106 | -0.048 | 0.015 | 0.042 | -0.079 | 0.036 | -0.014 | 0 | -0.021 | 0.003 | -0.111 | 0.019 | 0.196 |
| RNASEH2B (UniProt Q5TBB1) | -0.008 | 0.034 | -0.035 | -0.056 | -0.044 | -0.001 | 0.026 | -0.101 | -0.022 | 0.062 | 0.05 | -0.046 | -0.003 | 0.092 | -0.021 | 0.035 | 0.338 (active) | -0.031 | -0.038 | -0.031 |
| SEC62 (UniProt Q99442) | -0.024 | 0.039 | 0.027 | 0.017 | 0.011 | 0 | 0.373 (active) | -0.12 | -0.011 | -0.04 | 0.046 | 0.07 | 0.019 | 0.02 | 0.045 | -0.012 | -0.084 | -0.003 | -0.028 | 0.004 |
| RCOR3 isoform 3 (UniProt Q9P2K3) | -0.03 | -0.01 | -0.003 | -0.001 | -0.012 | 0.029 | -0.017 | 0.003 | 0.03 | -0.015 | -0.005 | -0.09 | -0.002 | 0.009 | -0.014 | 0.012 | 0.088 | 0.003 | -0.006 | 0.026 |
| RPL31 (UniProt P62899) | 0.01 | 0.004 | 0.004 | 0.006 | -0.005 | -0.013 | -0.043 | -0.005 | 0.024 | 0.014 | -0.013 | 0.032 | -0.042 | -0.024 | 0.044 | -0.016 | 0.035 | 0.033 | -0.015 | -0.035 |
| RCAN1 (UniProt P53805) | 0.028 | 0.061 | 0.034 | -0.022 | -0.026 | -0.06 | -0.024 | 0.041 | 0.025 | -0.056 | -0.003 | -0.118 | 0.052 | 0.006 | 0.079 | 0.065 | 0.035 | -0.02 | 0.019 | -0.038 |

— the supplement of paper PMC10849652
